From PubChem BioAssay
TDP1 cell noCPT = qHTS for Inhibitors of human tyrosyl-DNA phosphodiesterase 1 (TDP1): qHTS in cells in absence of CPT | DT40 Tdp1-/- hTDP1 cells, no CPT, ATP luminescence, 48 h | Potency, µM (titrated, usually from 46.2 µM), for inactives: at the top dose activity change, negative = growth inhibition, actives largely listed as inhibitors | 420,000 tested, 15% active | AID 686978, 2013; further: potency means the concentration at half of the fitted maximal effect; nearly all actives have a fitted effect of over 55% in size
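Chicken DT40 Tdp1-/- cells stably complemented with human TDP1 were seeded at 400 cells/well with DMSO in place of 20 nM camptothecin. After compound pinning, cells grew at least 48 hr at 37 °C; viability read by CellTiter-Glo luminescence.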
uPA surface inh = cell surface uPA generation inhibition. cell surface uPA generation assay, qHTS. Potency, µM (doses to about 38.3 µM), for the others: at the top dose activity change, negative = inhibition, hits mostly inhibitors. 330,000 tested, 0.31% active; active means well fitted inhibition curve with a large enough effect; inconclusive means small, poorly fitted or top-dose-only effect; inactive means no such curve, though single readings can be large or run the other way; tested in mouse RAW 264.7 cells; further: potency means the concentration at half of the fitted maximal effect; nearly all actives have a fitted effect of over 55% in size
HT1080 IDH1KD tx = toxicity to HT-1080 IDH1 knockdown cells (counter line); AID 686971; Potency, µM (top dose mostly 46.1 µM), for inactives: top-dose activity, negative = toxicity, hits mostly cytotoxic; 360,000 tested, 2% active; HT-1080 IDH1 knockdown viability, ATP luminescence, 48 h;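 further: potency means the concentration at half of the fitted maximal effect; 0% = DMSO wells and -100% = cell-free medium wells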
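Using the IDH1-knockdown HT-1080 line run in the same batch and compound series as the NT line, viability after 48 h at 37 °C was determined by CellTiter-Glo luminescence and expressed as % activity.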
DT40 TDP1 CPT = growth inhibition of DT40 Tdp1-/-;hTDP1 cells with camptothecin (screen for TDP1 inhibitors) | chicken DT40 Tdp1-/-;hTDP1 cells + 20 nM CPT, ATP luminescence, 48 h | Potency, µM (top dose mostly 46.2 µM), for inactives: at the highest dose activity change, negative = growth inhibition, hits mostly inhibitors | 420,000 tested, 12% active | AID 686979; further: potency means the concentration at half of the fitted maximal effect; nearly all actives have a fitted effect of over 55% in size
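Chicken DT40 Tdp1-/- cells stably complemented with human TDP1 were seeded at 400 cells/well in medium containing 20 nM camptothecin, exposed to pin-transferred compounds, and grown at 37 °C for at least 48 hr. Viability was read as ATP luminescence.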
HT1080-NT tox = kills 2HG-producing HT-1080-NT fibrosarcoma cells | Potency, µM (series often up to 46.1 µM), inactives show at the highest dose activity, negative = less viability, most hits filed as cytotoxic | AID 686970 | 360,000 tested, 1.6% active | HT-1080-NT fibrosarcoma viability, CellTiter-Glo ATP luminescence, 48 h;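 further: NT is the 2HG producing partner of a matched IDH1 knockdown line; potency means the concentration at half of the fitted maximal effect; 0% = DMSO-treated cells and -100% = media-only wells without cells; nearly all actives have a fitted effect of over 55% in size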
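Luminescent CellTiter-Glo readout after 48 hours of compound exposure at 37 degrees C defined viability of HT-1080-NT cells. Activity was normalized to DMSO wells and cell-free media wells; concentration-response curves were fitted and assigned curve classes.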
IL1B secr inh = blocks inflammasome-driven IL-1 beta release | THP-1 LPS/ATP IL-1B secretion, AlphaLISA, 16 h; stronger effect = lower value | activity change, % at 57.5 µM | 360,000 tested, 4.7% active; in the data active means activity change below about -50%; inconclusive means mostly about -30% to -49%
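Secreted IL-1B measured by AlphaLISA bead assay after 16 h compound exposure of THP-1 cells; compounds (final up to 57.5 uM) added 1 h before LPS (250 ng/mL) and ATP (1.25 mM) stimulation; lower signal means less secretion.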
Numbers without * were called inactive; u = inconclusive; x = not tested or not shown; [ ] = another dose, or the depositor's remark. In the library only some 19% were active in any assay of this set; here they are far more common. Unless noted, the call rests on the fitted dose curve; in most records, active means well fitted curve in the direction sought with a large enough effect; inconclusive means small, poorly fitted or top-dose-only effect, or another doubt; inactive means no such curve, though single readings can be large; an effect the other way counts as inactive or inconclusive. Unless noted, on the % scale 0 is the no-effect control and ±100 the full control effect.

SMILES	TDP1 cell noCPT	uPA surface inh	HT1080 IDH1KD tx	DT40 TDP1 CPT	HT1080-NT tox	IL1B secr inh
O=S(=O)(Nc1ccc2oc3c(c2c1)CCCC3)c1cc(Cl)ccc1Cl	u	x	x	-29.8%	x	x
Fc1cccc(Nc2nc(-c3ccncc3)nc3ccccc23)c1	x	9.3%	-21.3%	x	-17.8%	-11.7
CCCn1c(NC(=O)c2ccc([N+](=O)[O-])o2)nc2ccccc21	u	-5.8%	u	20.6µM*	-19.8%	-19.7
Cc1ccc(C(=O)N(Cc2cc3cccc(C)c3nc2N(C)C)CC2CCCO2)cc1 (configuration not stated)	-6.9%	x	x	8.7%	x	x
CC(C)(C)NC(=O)C(c1ccccc1)n1c(=O)c(-c2ccco2)nc2ccccc21 (configuration not stated)	u	x	-8.8%	u	-23.8%	-1.8
O=C(NC(=S)Nc1nc2ccc(F)cc2s1)c1ccco1	2.91µM*	-5.5%	1.4%	4.11µM*	7.7%	40.6
Cc1ccc(NC(=S)N2CCCC(c3nc4ccc(C)cc4[nH]3)C2)c(C)c1 (configuration not stated)	u	-9.0%	0.0%	u	-7.1%	13.3
C=CCc1c(C)nc(-c2ccccc2)nc1Nc1ccccc1O	u	-5.8%	16.4µM*	u	u	-28.4
Cc1ccccc1NC(=S)Nc1cccc2cnccc12	u	-0.7%	-25.6%	u	-18.5%	27.4
CC(C)(C)OC(=O)N[C@H](/C=C/c1ccccc1)C(=O)OC(C)(C)C	u	3.3%	2.8%	u	0.0%	-5.7
Cc1ccc(C(=O)NC(NC(=S)Nc2ccc(S(N)(=O)=O)cc2)C(Cl)(Cl)Cl)cc1 (configuration not stated)	u	0.0%	-4.7%	u	-6.0%	-76.3*
Cc1nc2ccc(NC(=O)c3cccc(C(F)(F)F)c3)cc2o1	u	7.8%	2.8%	23.1µM*	1.8%	u
CSc1ccc(CCNC(=O)c2sc3ncccc3c2-n2cccc2)cc1	25.9µM*	x	x	16.4µM*	x	x
CC(C)Cn1c(/C=N/Nc2nc3ccccc3[nH]2)nc2ccccc21	3.26µM*	-1.1%	u	3.66µM*	u	62.3
COCOCCn1cc(CN2CCS(=O)(=O)N(Cc3ccc(-c4ccc(Cl)nc4)cc3)C(C(C)C)C2=O)nn1 (configuration not stated)	-0.7%	x	-3.5%	7.31µM*	-16.5%	65.7
COc1ccc(C2=NN(CN3C(=O)C(=O)c4ccccc43)C(c3ccc(C)cc3)C2)cc1 (configuration not stated)	u	-2.5%	2.0%	18.4µM*	4.7%	-17.5
Cc1ccc(C(=O)NS(=O)(=O)c2ccccc2)cc1	-7.2%	2.6%	2.3%	8.0%	-0.6%	0.2
CCCC(=O)N1CCCC(c2cc(C(=O)NCc3ccc(F)cc3)no2)C1 (configuration not stated)	-26.2%	x	11.5%	-3.0%	3.4%	-1.1
Cc1cc(C)cc(OCC(=O)NCC2(N(C)C)CCCCC2)c1	-12.8%	x	x	-21.8%	x	x
O=C(c1ccc(Cl)cc1)C1CCCN(Cc2ccc(Oc3ncccn3)cc2)C1 (configuration not stated)	-84.5%	-22.9%	-1.1%	u	-3.2%	-2.9
COc1cccc(-c2sc3ccc(OC)cc3c2C#CCCO)c1	u	9.2%	-16.9%	25.9µM*	-14.2%	16.5
Cc1[nH]n2c(=O)c3c(nc2c1-c1ccccc1)CCCC3	u	-1.4%	22.9%	u	2.6%	0.3
COc1ccc(-n2c(=O)c3c4c(sc3n3c(=S)[nH]nc23)CCCC4)cc1	u	-0.8%	19.8%	u	u	-14.3
O=[N+]([O-])c1ccccc1S(=O)(=O)N1CCCc2ccccc21	u	-13.8%	-10.1%	-29.7%	-23.4%	0.0
Cc1ccc(-c2[nH]ncc2/C=C(\C#N)C(=O)NC2CCCCC2)cc1	20.6µM*	-2.5%	u	u	u	-58.8*
SMILES	TDP1 cell noCPT	uPA surface inh	HT1080 IDH1KD tx	DT40 TDP1 CPT	HT1080-NT tox	IL1B secr inh
Cc1nnc(-c2cccc(Br)c2)c2cn(-c3ccccc3)nc12	u	-3.6%	-13.8%	23.1µM*	-3.9%	u
CCC(C)NCCOCCSc1ccc(Cl)cc1 (configuration not stated)	u	-2.0%	-14.3%	u	0.3%	-52.1*
O=C(CN1CCN(c2ccc(F)cc2)CC1)N1CCC(Cc2ccccc2)CC1	u	0.6%	0.0%	u	0.0%	-52.2*
CC(C)(C)C(=O)N1CCN(c2ccc(NC(=O)c3ccc([N+](=O)[O-])o3)cc2)CC1	6.51µM*	-11.1%	5.17µM*	2.59µM*	4.11µM*	-96.1*
COc1ccc(-n2nc(C(=O)NCC(=O)N3CCN(c4ccc(F)cc4)CC3)c3ccccc3c2=O)c(OC)c1	u	-12.4%	-0.1%	20.6µM*	8.7%	-19.1
Cc1cc(/C=C(\C#N)C(=O)Nc2ccc(Cl)cc2)c(C)n1-c1ccc(N2CCOCC2)c([N+](=O)[O-])c1	7.31µM*	-4.3%	-4.9%	7.31µM*	-21.6%	u
COCCN1CC(C(=O)N2CCC(Oc3ccccc3OC)CC2)CCC1=O (configuration not stated)	-9.6%	3.1%	-3.6%	9.8%	0.3%	6.9
CC1CCCCN1CCCNC(=O)c1ccc(N2CCCC2=O)cc1 (configuration not stated)	0.6%	-1.4%	-0.5%	11.2%	12.3%	8.6
CS(=O)(=O)c1ccc(C(=O)Nc2ccc(N3CCOCC3)cc2)c(Cl)c1	u	-7.0%	10.3%	4.2%	12.3%	-21.9
Cc1cc(SCc2ccc([N+](=O)[O-])cc2)nc(=O)[nH]1	-20.9%	-1.6%	2.5%	5.8%	2.7%	5.5
O=C(NCc1ccccc1F)c1sc2ncccc2c1-n1cccc1	u	x	x	23.1µM*	x	x
O=c1cc(CN2CCN(Cc3ccccc3)CC2)c2cc3c(cc2o1)CCC3	18.4µM*	11.2%	2.3%	u	-1.9%	-69.3*
COc1ccc(C(=O)NC2CCCCCCC2)cc1OC	-16.2%	-8.9%	-5.1%	-5.9%	-2.2%	9.4
CCSc1ncc(Cl)c(C(=O)Nc2ccccc2F)n1	-15.1%	-1.2%	2.1%	-0.4%	1.0%	5.7
CC1CN(C(=S)NC(=O)c2cccc([N+](=O)[O-])c2)CC(C)O1 (configuration not stated)	16.4µM*	5.8%	-3.2%[9.24 µM]	u	0.1%	27.7
COc1ccc(N2CCN(C(=O)CSc3nnc4c(C)cc5cc(C)ccc5n34)CC2)cc1	u	-0.6%	15.2%	u	4.9%	-14.5
COC(=O)[C@@]1(Cc2ccc(F)cc2)[C@H]2c3cc(C(=O)N4CCCC4)n(CCO)c3C[C@H]2CN1C(=O)c1ccccc1	-21.7%	1.3%	-1.8%	u	-5.2%	-7.6
